Whole data set: some 35,000 sequences, median “fluorescence intensity (a.u.)” near 10,000, cut for the highest 2% near 52,000. For the sample, the highest values were picked, then their nearest neighbours and some sequences at random.

In the assay the target is T1, OsWOX13 (Oryza sativa, UniProt Q5QMM3 1-267).
T1 sequence: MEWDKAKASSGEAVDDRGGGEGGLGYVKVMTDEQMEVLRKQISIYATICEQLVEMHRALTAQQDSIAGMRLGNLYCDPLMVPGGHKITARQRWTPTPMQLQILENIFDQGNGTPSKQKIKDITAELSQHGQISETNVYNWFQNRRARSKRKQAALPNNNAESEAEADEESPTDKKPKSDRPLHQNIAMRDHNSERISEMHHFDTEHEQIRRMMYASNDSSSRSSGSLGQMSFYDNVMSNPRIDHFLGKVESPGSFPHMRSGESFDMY
The experiment in a line: protein-binding microarray (RPBM); PBS, 2% BSA, 51.3 ng/ul salmon testes DNA, 50 uM zinc acetate, 200 nM TF, 25 C, 1 h; high values mean tight binding. To be noted: protein: recombinant; tags: N-terminal polyhistidine and DsRed monomer fusion (pET32a); label: CyDye5-dUTP incorporated in the synthesized complementary strand; 3' TTTTT single-stranded linker to array surface; dsDNA, one strand shown. In outline:
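An Axon 4000B scanner gave the binding signal as per-feature fluorescence intensity in arbitrary units. This followed washing of a custom Agilent array that had been incubated for 1 h at 25 °C with 200 nM protein in PBS, 2% BSA, salmon testes DNA and 50 µM zinc acetate. The proteins were transcription factors fused at the N-terminus to polyhistidine and DsRed, expressed in E. coli BL21-CodonPlus and purified on Ni–NTA.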
For the sequence “AGTTATGTAATTGGATCATGAGTAGATATACATGTGTGCTCGGAGTCACCTAGTGCAG”, the binding signal was 29300 fluorescence intensity (a.u.). “AATTAATCATGCGTTAATGGACCGTTCCGTTTTCCGTGTTCGGAGTCACCTAGTGCAG”: the binding signal is 20900 fluorescence intensity (a.u.). Turning to “AACCCTAGATTGATTTTGCGTGTGCTGCGTGAAGACGGCACGGAGTCACCTAGTGCAG”, the binding signal was 41400 fluorescence intensity (a.u.). With “CCAAGCAAATAATCCGATAGATTGAATCGGTGAGTTACCACGGAGTCACCTAGTGCAG” the figure was 9630 fluorescence intensity (a.u.). Regarding “ACTAGACAATTTGAATTTACAACTATATATACTCCCAATCCGGAGTCACCTAGTGCAG”, the binding signal is 3250 fluorescence intensity (a.u.).

As to “GCAATCAATCAATCAATCATATATCCATATCAAATTAAGCCGGAGTCACCTAGTGCAG”, the binding signal is 61800 fluorescence intensity (a.u.).

For “GGGTTTCAATCATTTAGGTGGACGTCCACTCATTTATTGCCGGAGTCACCTAGTGCAG”, the binding signal was 16200 fluorescence intensity (a.u.). With “ACTTGTAGTAATTTAATTTGAAATTCTGTTCTTGCCTCTGCGGAGTCACCTAGTGCAG”, the binding signal is 6760 fluorescence intensity (a.u.).

Regarding “TTAATCACTGGTAATTATAGATTTATAGGTGATTAATCACCGGAGTCACCTAGTGCAG”, the binding signal is 17900 fluorescence intensity (a.u.).

With “CTCGCCGTCCATCCTTCCCTGCGTCCAATCCCCACCCTCCCGGAGTCACCTAGTGCAG”, the binding signal is 60200 fluorescence intensity (a.u.). Regarding “TTTGACCTTTGTTCTGATTGCTACAACGAGGGAAAGTTTACGGAGTCACCTAGTGCAG”, the binding signal is 4690 fluorescence intensity (a.u.). The value for “AGCTAAATCTGTGATTGCCGTTGCATCTAGCCACGTCGTCCGGAGTCACCTAGTGCAG” was 14600 fluorescence intensity (a.u.). “TTTTATATTTTAATTAATTACATAATGTAAATATTTCTCACGGAGTCACCTAGTGCAG”: the binding signal was 17100 fluorescence intensity (a.u.). “CCTTCATTCATTTCCTAATCCCAATCCCACCCTCCATTTCCGGAGTCACCTAGTGCAG”: the binding signal is 3570 fluorescence intensity (a.u.).

Turning to “GTGATTGGATCTGTAATTATCAATCTCTCTCTCTCTCTCTCGGAGTCACCTAGTGCAG”, the binding signal is 64600 fluorescence intensity (a.u.). Regarding “CGTAGATTTGACCGAACAAATTGTACAGTAATGTACTAGGCGGAGTCACCTAGTGCAG”, the binding signal is 20100 fluorescence intensity (a.u.). With “GCTTGATGACCAAGTATATATAAACATGTCAGTGATTATTCGGAGTCACCTAGTGCAG”, the binding signal was 5670 fluorescence intensity (a.u.). As to “TGGATTTTAAATTAAGTAAATTGCACCAGCGGTCCTTAAACGGAGTCACCTAGTGCAG”, the binding signal was 6480 fluorescence intensity (a.u.). As to “TTCTAATCAAGCTTTCTGGTTAATTTCTCTATGAATTTAACGGAGTCACCTAGTGCAG”, the binding signal was 5250 fluorescence intensity (a.u.).

As to “CTTAATTAATTAATAGCAGCAGCAATGCCACTGTGGCCATCGGAGTCACCTAGTGCAG”, the binding signal is 53500 fluorescence intensity (a.u.). “CATTGATGACACAAAATAGTAGCAACTAAACAAACCAGAACGGAGTCACCTAGTGCAG”: the binding signal was 6690 fluorescence intensity (a.u.). Consider “AGAAAATTAATGTTCAACAAACTCGTCACAAATTAAGTTTCGGAGTCACCTAGTGCAG”, for which the binding signal is 13600 fluorescence intensity (a.u.). For the sequence “TTGTAATTAATTAACTGATTAATTAAACTGCATGAATTTTCGGAGTCACCTAGTGCAG”, the binding signal was 60100 fluorescence intensity (a.u.). Take “AGCCCCTAAGCCAATCAATTAGCAGGCATCTTTACTCCTACGGAGTCACCTAGTGCAG”: the binding signal is 18500 fluorescence intensity (a.u.).
